The target of the test is rat CYP2E1, Cyp2e1 (gene 25086) (UniProt P05182). As to the kind of experiment: NVS_ADME_rCYP2E1: NovaScreen (NVS) CYP450-related Enzyme Activity (ADME) Assay for rat CYP2E1. The protocol: NVS_ADME_rCYP2E1 is a biochemical, single-readout assay that uses extracted gene-proteins in a cell-free assay. Measurements were taken 1 hour after chemical dosing in a 96-well plate.NVS_ADME_rCYP2E1 is one of one assay component(s) measured or calculated from the NVS_ADME_rCYP2E1 assay. It is designed to make measurements of enzyme activity, a form of enzyme reporter, as detected with fluorescence intensity signals by Fluorescence technology.Data from the assay component NVS_ADME_rCYP2E1 was analyzed into 1 assay endpoint. This assay endpoint, NVS_ADME_rCYP2E1, was analyzed in the positive analysis fitting direction relative to Acetonitrile as the negative control and baseline of activity. Using a type of enzyme reporter, loss-of-signal activity can be used to understand changes in the enzymatic activity as they relate to the gene Cyp2e1. Furthermore, this assay endpoint can be referred to as a primary readout, because this assay has produced multiple assay endpoints where this one serves a enzymatic activity function. To generalize the intended target to other relatable targets, this assay endpoint is annotated to the cyp intended target family, where the subfamily is xenobiotic metabolism.
Sequence of rat CYP2E1, Cyp2e1 (gene 25086) (P05182 whole entry, looked up): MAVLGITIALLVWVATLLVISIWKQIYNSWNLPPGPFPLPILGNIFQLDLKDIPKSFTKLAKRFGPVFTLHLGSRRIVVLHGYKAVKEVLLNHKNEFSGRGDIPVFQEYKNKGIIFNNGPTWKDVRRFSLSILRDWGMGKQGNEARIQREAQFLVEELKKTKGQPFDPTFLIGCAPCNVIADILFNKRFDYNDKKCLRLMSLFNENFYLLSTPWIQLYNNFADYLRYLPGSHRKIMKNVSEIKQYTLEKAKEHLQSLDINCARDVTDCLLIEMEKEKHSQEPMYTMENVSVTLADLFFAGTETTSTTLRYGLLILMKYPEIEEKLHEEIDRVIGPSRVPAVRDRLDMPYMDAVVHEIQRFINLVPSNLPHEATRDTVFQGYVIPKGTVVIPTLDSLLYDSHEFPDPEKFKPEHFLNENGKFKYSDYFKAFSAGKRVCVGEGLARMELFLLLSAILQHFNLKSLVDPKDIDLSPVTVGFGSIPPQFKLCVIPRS
Binding assays used specific radioligands (tritiated, iodinated) with non-radioactive competitive displacement ligands in agonist or antagonist protocols (as indicated) and various reference compounds and inhibitors to titrate specific binding to receptors and transporters. Most enzyme assays (CYPs, kinases, phosphatases, proteases, HDACs) used recombinant protein and specific substrates (fluorescence mostly, some colorimetric and radioactive) and inhibitors, followed by a biochemical separation of substrate and product. All assays for the biochemical HTS were initially run in duplicate at a single concentration (10 uM for CYP450 assays and 25 uM for all others). Assay-chemical combinations meeting a pre-defined threshold (e.g., 30% inhibition and other criteria defined below) were then run in singleton concentration-response format with maximum concentration of 20 uM for CYPs and 50 uM for all others. Each assay was run with positive and negative controls, and concurrent controls on every plate. The follow-up (secondary) screen tested active chemical-pairs in concentration series, as well as a few additional assays not tested in the primary screen, some selected negative inactives, and several cases re-run in the concentration series for confirmatory purposes.

Results filed as inconclusive are left out. The source made the active and inactive calls. The calls were made as follows: active = hit-call score of the fitted dose curve at least 0.9, where 1 is the maximum; inconclusive = response in the unintended direction; inactive = score below 0.9.

Turning to `C#CCOC(=O)[C@@H](C)Oc1ccc(Oc2ncc(Cl)cc2F)cc1`, the AC50 is 1.6 µM (active). With `S=C([S-])NCCNC(=S)[S-].[Mn+2]`, the call was inactive. `S=C(S)NCCNC(=S)S.[Mn+2].[S-]C([S-])=NCCN=C([S-])[S-].[Zn+2]`: the outcome was inactive.

On to `N#CSCSc1nc2ccccc2s1`, for which the AC50 was 10 µM (active).

The values are drawn from PubChem BioAssay AID2283123 (EPA ToxCast).
